Source: PubChem (National Center for Advancing Translational Sciences (NCATS))
RGS4 inhibitor: inhibitors of human regulator of G protein signaling 4. P49798. Transcreener GDP fluorescence polarization, RGS4-accelerated GTP hydrolysis. Potency, µM (top dose mostly 114 µM), for the others: at the highest dose activity change, negative = inhibition, usual class: inhibitors. hit rate 0.039% among 390,000; further: potency means the concentration at half of the fitted maximal effect; on the % scale 0 is the no-effect control and ±100 the full control effect; nearly all actives have a fitted effect of over 75% in size
Target sequence (P49798 whole entry, looked up): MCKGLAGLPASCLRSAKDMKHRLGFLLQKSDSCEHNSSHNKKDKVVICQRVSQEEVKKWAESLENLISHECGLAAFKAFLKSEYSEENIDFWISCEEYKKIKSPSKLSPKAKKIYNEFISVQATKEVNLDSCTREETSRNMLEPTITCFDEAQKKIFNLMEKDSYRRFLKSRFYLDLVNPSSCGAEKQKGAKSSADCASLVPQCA
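MLSMR compounds (23 nl, pin-transferred) preincubated 10 min at room temperature with a 500nM (2x) first reagent, then RGS4 at 900nM (2x) plus Transcreener GDP mix added; fluorescence polarization (620/688 nm) read before and after 90 min at 30 °C.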
B2AR arrestin: recruits beta-arrestin to the human beta2-adrenergic receptor. AID 492947. beta-arrestin recruitment to beta2AR, cell-based reporter. hit rate 0.02% among 330,000. Potency, µM (series often up to 46.1 µM), for inactives: at the highest dose activation, hits mostly activators. P07550;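 further: potency means the concentration at half of the fitted maximal effect; 0% = DMSO controls and full agonism = EC100 isoproterenol or metaproterenol; nearly all actives have a fitted effect of over 65% in size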
Target sequence (P07550 whole entry, looked up): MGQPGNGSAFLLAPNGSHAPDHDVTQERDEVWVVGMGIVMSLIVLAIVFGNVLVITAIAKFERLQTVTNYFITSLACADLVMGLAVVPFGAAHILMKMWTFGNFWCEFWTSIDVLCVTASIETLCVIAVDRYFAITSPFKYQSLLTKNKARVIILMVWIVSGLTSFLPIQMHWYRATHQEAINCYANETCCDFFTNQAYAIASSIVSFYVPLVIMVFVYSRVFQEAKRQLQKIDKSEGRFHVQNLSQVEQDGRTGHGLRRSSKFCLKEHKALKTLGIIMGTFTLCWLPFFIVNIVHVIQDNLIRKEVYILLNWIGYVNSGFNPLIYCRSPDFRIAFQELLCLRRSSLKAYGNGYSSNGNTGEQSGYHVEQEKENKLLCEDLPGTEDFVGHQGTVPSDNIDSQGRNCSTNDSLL
PTHR1 ag: activates the human parathyroid hormone receptor PTHR1 | HEK293 GP2 PTHR1 cells, GloSensor cAMP luminescence, 1 h | Potency, µM (titrated, usually from 115 µM), for the others: at the top dose activation, most hits filed as activators | hit rate 0.075% among 410,000 | AID 743266; further: potency means the concentration at half of the fitted maximal effect; nearly all actives have a fitted effect of over 55% in size
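HEK-293-derived GP2 cells expressing PTHR1 and a GloSensor cAMP reporter, 3,000/well, plated overnight, given luciferin plus IBMX (each 0.5 mM as added) for 1 h at 37 °C, then compound for 1 h at 37 °C. Luminescence was read after 15 min at room temperature.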
DRD3 agonist: agonists of human D3 dopamine receptor. P35462. D3R DiscoveRx beta-arrestin cells, luminescence, 90 min. max activation, %. hit rate 0.58% among 410,000; in the data active means max activation above about 30%; further: 0% is about no effect
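Cells at 1500/well, incubated overnight, then treated with pinned compounds (dopamine as control) for 90 min at 37 degrees C. DiscoveRx reagent added for 30 - 60 minutes at room temperature; luminescence read.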
BRCA1 expr act: BRCA1 expression activation; Potency, µM (highest dose often 46.1 µM), without a hit: at the top dose activation, most hits filed as activators; MCF7-BRCA1-FFLuc reporter, luminescence, 48 h; response scale: scaled: vehicle 0%, 10 µM genistein 100%; hit rate 1.1% among 380,000; AID 624202; further: potency means the concentration at half of the fitted maximal effect; nearly all actives have a fitted effect of over 80% in size
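Activators of BRCA1 expression were detected as increased firefly luciferase luminescence in engineered MCF7 cells after 48 h compound incubation. Signals were scaled to genistein 10 microM as full activation.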
DRD3 antagonist: blocks the human D3 dopamine receptor. P35462. D3R cells, DiscoveRx beta-arrestin luminescence, antagonist mode; active compounds read low. max response, negative = inhibition, %. hit rate 2.5% among 360,000. AID 652054; in the data active means max response below about -50%; inconclusive means no clear call, values can overlap the other calls; further: on the % scale 0 is the no-effect control and ±100 the full control effect
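Cells expressing the human receptor were seeded at 1500 cells/well, incubated overnight at 37 degrees C in 5% CO2, then exposed to library compounds with dopamine controls for 90 minutes at 37 degrees C before luminescent detection.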
Starred values were filed as active, the others as inactive; i = inactive; ? = inconclusive; / = no result shown; ! = repeats disagree; [ ] = dose if it differs, or a comment. This is a sample that favours compounds with a hit; in the whole collection about 3.7% have one here. Unless noted, the call rests on the fitted dose curve; in most records, active means well fitted curve in the direction sought with a large enough effect; inconclusive means small, poorly fitted or top-dose-only effect, or another doubt; inactive means no such curve, though single readings can be large; an effect the other way counts as inactive or inconclusive.

SMILES	RGS4 inhibitor	B2AR arrestin	PTHR1 ag	DRD3 agonist	BRCA1 expr act	DRD3 antagonist
S=C(N/N=C/c1ccc(Br)cc1)N1CCCCC1	-44%	0%	-23%	-10	8.9µM*	-5
Cc1cc(C(=O)NCC23CC4CC(CC(C4)C2)C3)c(C)o1	/	0%	/	/	/	/
COc1cc(C(=O)NCC(c2ccccc2)N(C)C)ccc1OCc1c(C)noc1C (stereo not drawn)	-15%	0%	-31%	-26	-30%	-100*
Cc1nc(SCC(=O)Nc2ccc(OCc3ccccc3)cc2)n[nH]1	-2%	1%	-52%	3	73%	16
O=C(NC(c1ccc(-c2ccccc2)cc1)c1cnccn1)C1CCN(Cc2cccc(C(F)(F)F)c2)CC1 (stereo not drawn)	/	/	-19%	-5	-8%	0
CN(C)c1ccc(/C=N/N2C(=S)SC(C)(C)C2N(O)C(=O)Nc2ccc([N+](=O)[O-])cc2)cc1 (stereo not drawn)	?	0%	-12%[57.5 µM]	-2	-48%	-67*
Cc1ccc(C)c(S(=O)(=O)N2CCCOC2CNC(=O)C(=O)NC2CCCC2)c1 (stereo not drawn)	18%	0%	-8%	2	-1%	10
COc1ccc(C(C)C)cc1S(=O)(=O)N1CCC(C(=O)NCC2CCCO2)CC1 (stereo not drawn)	5%	-1%	-21%	10	-5%	7
COc1ccccc1OCc1cc(C(=O)N2CCCC(OCc3cccnc3)C2)no1 (stereo not drawn)	-18%	0%	-16%	-6	7.1µM*	-15
COC(=O)[C@@]1(Cc2ccccc2)[C@H]2C(=O)N(C)C(=O)[C@H]2[C@H]2CN(C)C(=NCc3ccccc3)N21	-2%	/	-25%	5	0%	13
C=CCOc1nc2c(c(=O)n(C)c(=O)n2C)n1Cc1ccccc1Cl	-2%	0%	?	36*	-49%	15
CCCNC(=O)c1cc(Cl)c(NC(=O)C2=CSCCO2)cc1OC	-36%	1%	-30%	7	7.9µM*	0
CN1CCN(C2Cc3ccc(F)cc3Sc3cc(F)c(Cl)cc32)CC1 (stereo not drawn)	5%	/	46%	-21	-16%	-105*
Cc1ccc(CNc2ccc(O)cc2)cc1	?	?	i	14	-63%	-53*
O=C1CC2C(=O)NCCN2C(=NC(=O)c2ccc(Cl)cc2)N1 (stereo not drawn)	-24%	0%	-22%	5	5%	7
Fc1cccc(NC(=S)N2CCN(c3ccccn3)CC2)c1	9%	-1%	i	-5	23%	-9
CN(C)c1ccc(C(=O)N2CCC2(C)C(=O)O)cc1 (stereo not drawn)	/	/	i	3	1%	19
COc1ccc(CCNc2nc(SCc3ccc(F)cc3)nc3ccccc23)cc1OC	-11%	/	0%	-1	/	/
COc1cc2nc(SCC(=O)Nc3c(C)cc(C)cc3C)n3nc(CCn4c(C)nc5ccccc54)nc3c2cc1OC	-8%	/	14%	-4	/	/
Cc1cccc(C)c1-n1nnnc1C(c1cccs1)N1CCN(C/C=C/c2ccccc2)CC1 (stereo not drawn)	/	/	-7%	-20	0%	-84*
CC(C)n1cc(/C=N/NC(=O)COc2cccc3cccnc23)c2ccccc21	?	0%	-10%	34*	45%	16
Cc1ccc(OCCCNCCO)c(Br)c1	0%	0%	i	-2	30%	-60*
COc1ccc(CN2CCN(C(=O)c3ccc(-c4ccccc4)cc3)CC2)c(OC)c1OC	-11%	0%	-9%	6	2%	9
O=[N+]([O-])c1ccc(N/N=C/c2cccc(O)c2)cc1	-8%[56.9 µM]	0%	i	-10	?	?
Cc1ccsc1C(=O)OCC(=O)NCc1ccccc1	-19%	-1%	-21%	3	16%	-11
SMILES	RGS4 inhibitor	B2AR arrestin	PTHR1 ag	DRD3 agonist	BRCA1 expr act	DRD3 antagonist
O=[N+]([O-])c1ccc(N2CCN(c3ccccc3)CC2)nc1	11%	4%	-16%	-8	24%	-27
Cc1cc(OCC(=O)NC(Cc2c[nH]c3ccccc23)C(=O)O)ccc1Cl (stereo not drawn)	1%	/	-18%	4	/	/
CCOc1ccc(-c2ccc(SCC)nn2)cc1	-6%	0%	-32%	1	57%	5
Cc1ccc(NC(=O)CN(C)C(=O)c2ccc(Cl)nc2)cc1	3%	0%	i	-16	23%	-84*
Cc1nc2ccc(NC(=O)Cc3ccc(Br)cc3)cc2s1	-12%	0%	?	-11	0%	-7
COc1cc2c(cc1NC(=O)CN(C)Cc1ccc(OC)c(OC)c1)oc1ccccc12	13%	-1%	-65%	38*	-53%	43
COc1ccc(CCN(C)C2CCCN(C(=O)c3sccc3C)C2)cc1OC (stereo not drawn)	7%	0%	i	-11	2%	-64*
O=C(Nc1ccc(F)c(Cl)c1)c1ccc2nc([C@@H]3O[C@H](CO)[C@H](O)[C@H](O)[C@H]3O)[nH]c2c1	/	/	i	1	13%	11
C1=CC2CC1CC2CN1CCN(Cc2ccccc2)CC1 (stereo not drawn)	35%	0%	i	-22	12%	-53*
Oc1c(Cl)cc(Cl)cc1C1=NNC(c2ccc(Cl)cc2)C1 (stereo not drawn)	-48%	0%	-26%	-22	-47%	-64*
CCOC(=O)CSc1nc2ccc(NC(=O)COc3ccc(F)cc3)cc2s1	-8%	/	0%	-9	0%	/
COc1ccc(NC(=O)COC(=O)c2cc(SC)ccc2Cl)c(OC)c1	-22%	0%	i	32*	2%	-4
CCNC(=O)NC1c2ccccc2CSc2ccccc21 (stereo not drawn)	3%	/	i	-10	2%	7
Cc1cccc(OCC(O)CN2CCOCC2)c1 (stereo not drawn)	-14%	0%	i	-3	-5%	-1
CC(C)C[C@H]1CN([C@@H](Cc2ccccc2)CN2CCC[C@@H]2CN2C(=O)C(=O)NC[C@@H]2Cc2ccccc2)C(=O)C(=O)N1CCc1ccccc1	/	/	-57%	-15	-50%	-65*
CCOc1ccc(NC(=O)C2CCN(S(=O)(=O)c3ccc4c(c3)oc(=O)n4C)CC2)cc1	5%	/	-94%	1	-10%	/
N/C(Cc1cccc2ccccc12)=N\OC(=O)c1cccs1	-7%	0%	i	-3	-2%	-76*
COCCNC(=O)c1ccc(Cl)c(S(=O)(=O)Nc2cccc(C)c2C)c1	5%	0%	-13%	4	-10%	-2
CCOC(=O)C1CCCN(C(=O)c2cc3nc(-c4ccc5c(c4)OCO5)cc(C(F)(F)F)n3n2)C1 (stereo not drawn)	2%	0%	i	120*	-18%	47
Cc1ccc(NC(=O)C2Cc3ccccc3C(=O)O2)cc1 (stereo not drawn)	6%	0%	-17%	-1	4µM*	9
